DAX1 inh-1: DAX1 (NR0B1) inhibitors on StAR promoter, primary screen, cell-based, luminescence, SF-1 (NR5A1), full-length DAX-1. HEK293T StAR-luciferase reporter, SF-1/DAX-1 repression relief. inhibition, % at 6.8 µM. actives 1.1% (n = 370,000);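 active = inhibition above the mean over all tested compounds plus 3 SD, cut at about 3.6% in these data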;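 note: higher inhibition means more luminescence from relief of DAX-1 repression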
hgDAF-12 ag: H. glycines DAF-12 receptor agonists, primary screen, cell-based, luminescence, HEK293, GAL4 fusion, UAS-luciferase; Nuclear hormone receptor DAF-12 (Heterodera glycines), GAL4 fusion; HEK293 GAL4-hgDAF12 UAS-luciferase reporter, agonist luminescence; normalized to butyrate control; activation, % at 6.8 µM; actives 1.8% (n = 370,000); AID 687014, 2013;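 active = activation above a cutoff set at the mean of all screened compounds plus 3 SD, cut at about 10% in these data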
AHR act: AHR activators, primary screen, cell-based, luminescence, luciferase reporter, human; activation, % at 5 µM; actives 2.5% (n = 320,000); AID 2796, 2010; AHR-responsive luciferase reporter cells; in the data active = activation above about 47%
hcDAF12 agonist: H. contortus DAF-12 nuclear receptor activators, primary screen, cell-based, luminescence, HEK293, lit1-tk-luc reporter; HEK293 hcDAF-12 lit1-tk-luc reporter; 0% DMSO, 100% Δ7-dafachronic acid; activation, % at 6.8 µM; actives 1.4% (n = 370,000); AID 652067, 2013;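 active = activation above the mean of all tested compounds plus 3 SD, cut at about 5.5% in these data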
DAX1 inh-2: DAX1 (NR0B1) inhibitors, primary screen, cell-based, HEK293, Gal4-DAX1, luciferase luminescence | Nuclear receptor subfamily 0 group B member 1 (Homo sapiens), P51843 | HEK293 Gal4-DAX1 luciferase reporter | inhibition, % at 6.75 µM | actives 0.99% (n = 340,000);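 active = inhibition above the mean over all tested compounds plus 3 SD, cut at about 4.2% in these data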;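 note: inhibition shows as a rise in luminescence from relieved DAX1 repression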
Target sequence (P51843 207-470 limits assumed): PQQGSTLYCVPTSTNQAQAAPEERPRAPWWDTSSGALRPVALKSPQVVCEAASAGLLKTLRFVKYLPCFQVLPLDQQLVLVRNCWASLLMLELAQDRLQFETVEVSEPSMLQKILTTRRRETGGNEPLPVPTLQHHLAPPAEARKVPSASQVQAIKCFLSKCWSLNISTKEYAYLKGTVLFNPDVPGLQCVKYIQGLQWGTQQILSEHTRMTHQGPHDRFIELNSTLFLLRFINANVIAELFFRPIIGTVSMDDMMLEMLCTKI
ssDAF12 agonist: S. stercoralis DAF-12 nuclear receptor activators, primary screen, cell-based, luminescence, HEK293, GRIP1 co-expression, lit1-tk-luc; Nuclear hormone receptor DAF-12 (Strongyloides stercoralis); HEK293 ssDAF-12/GRIP1 lit1-tk-luc reporter; % of 3 µM dafachronic acid response; activation, % at 6.8 µM; actives 1% (n = 370,000); AID 652126, 2013;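 active = activation above the mean over all tested compounds plus 3 SD, cut at about 0.9% in these data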
Large screens that a line does not name were inactive. Only some compounds are listed: those with a hit (about 5.7% of all), similar ones and a draw of the others.

Fc1c(F)c(F)c(/C=N/NC(=S)Nc2cccnc2)c(F)c1F	AHR act 70.7
O=C(NC(=S)N1CCCCC1CO)c1cccs1 (stereo unspecified)	DAX1 inh-2 6.5
COC(=O)C1=C(O)/C(=C\c2ccc(OCC(=O)Nc3ccc(OC)cc3)cc2)N=C1C	none
NS(=O)(=O)c1ccc2nc(NC(=O)CS(=O)(=O)c3ccccc3)sc2c1	none
COc1ccc(-c2nn(-c3ccccc3)cc2/C=N/NC(=S)NC(C)C)cc1OC	AHR act 55
NC(=O)C1CCN(C(=O)CCc2nc3ccccc3c(=O)[nH]2)CC1	none
Cc1c(C(=O)CN2CCSCC2)c2ccccc2n1C	none
O=C1CC(c2ccc3c(c2)OCCO3)Oc2ccc([N+](=O)[O-])cc21 (stereo unspecified)	DAX1 inh-2 4.7
COc1ccc(Nc2nc(-c3sc(C)nc3C)cs2)c(OC)c1	none
CC(C)OCCCN1C=C2C(=O)C(C)(OC(=O)CCc3ccccc3)C(=O)C=C2C=C1c1ccc(C#N)cc1 (stereo unspecified)	none (no result: DAX1 inh-2)
O=C(COC(=O)c1cccc(O)c1)Nc1ccc(S(=O)(=O)N2CCOCC2)cc1	none
Cc1nc2ccc(C(=O)Nc3ccc4nc[nH]c4c3)cc2[nH]1	none
COc1cccc(/C=N/Nc2ccc(Cl)nn2)c1OC	DAX1 inh-2 5.6
CO[C@H]([C@H](C)/C=C/N(C)C=O)[C@@H](C)C(O)CC[C@H](C)[C@H](O)[C@H](C)[C@H]1OC(=O)/C=C/C(C)=C/C[C@H](O)C[C@@H]2C=CC[C@@H](C[C@H](OC)[C@@]3(CO3)[C@@H](OC)C[C@@H](OC)[C@@H]1C)O2 (stereo partly specified)	none (no result: DAX1 inh-1, AHR act, DAX1 inh-2)
O=C(Nc1ccn(CCCNCC(c2ccccc2)c2ccccc2)c(=O)n1)OCc1ccccc1	DAX1 inh-2 4.4 (no result: AHR act)
O=C(Nc1ccc(F)cc1)C1CCCN(c2cnccn2)C1 (stereo unspecified)	none
COc1ccc(NS(=O)(=O)c2cccc(C(=O)NCCCn3ccnc3)c2)cc1	none
CC(=O)SC(C[N+](=O)[O-])c1cn(C(C)=O)c2ccccc12 (stereo unspecified)	AHR act 62.9
CCCC(=O)Nc1ccc(S(=O)(=O)N2CCc3ccccc32)cc1	DAX1 inh-2 4.8 (no result: AHR act)
CCn1c(SCC(=O)N2CCC(C)CC2)nc2c([nH]c3ccccc32)c1=O	none (no result: AHR act)
COc1nc(-c2ccccc2)ccc1-c1noc(-c2cccs2)n1	AHR act 52.1
Cc1c(C(=O)N2CCCCCC2)c(S(=O)(=O)NCc2ccccc2Cl)c(C)n1C	none
O=[N+]([O-])c1cccc(/C=N/Nc2nccnc2Cl)c1	none
Cc1cccc(C(=O)Nc2ccccc2SCC(=O)Nc2ccc(C)c(Cl)c2)c1	hcDAF12 agonist 6.5
O=C(Nc1cc2c(cc1Br)OCCCO2)c1ccccc1	hgDAF-12 ag 11
N=c1c2c(ccn1CCCc1ccccc1)Oc1ccc3ccccc3c1C2c1ccccc1 (stereo unspecified)	none (no result: DAX1 inh-1, AHR act, DAX1 inh-2)
COc1ccc(C(=O)Nc2ccc3c(c2)nc2n3CCSC2)cc1	none
Cc1ccccc1-n1c(-c2ccoc2C)n[nH]c1=S	ssDAF12 agonist 1.3
Cc1cc(Cl)cc(C)c1OCCCCCn1ccnc1	none
COCCCNC(=O)c1ccc(NS(C)(=O)=O)cc1	none
CCc1ccc(N/C(N)=N/c2nc(CSc3ncccn3)cc(=O)[nH]2)cc1	AHR act 50.1
COc1cc2c(c(OC)c1OC)-c1ccc(SC)c(=O)cc1C(NC(=O)C(F)(F)F)CC2 (stereo unspecified)	DAX1 inh-1 3.7 (no result: AHR act)
Nc1c(C(=O)O)cnc2c(-c3ccc(Cl)cc3)cnn12	hgDAF-12 ag 12, AHR act 98, hcDAF12 agonist 6.4, ssDAF12 agonist 1.0

High-throughput results as filed in PubChem.
